# Screening data as filed in PubChem.
# A selection: hits, their analogues and other compounds. The true share with any hit is near 10%.
# ELG1 repair inh: inhibitors of ELG1-dependent DNA repair in HEK293T cells; HEK293T ELG1-luciferase reporter, luminescence, 16 h; DNA damage induced by 5-fluorouridine; Potency, µM (series often up to 46.1 µM), most hits filed as inhibitors; 330,000 compounds, 2.3% hits; note: nearly all actives have a fitted effect of over 55% in size
#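 Cells (2,000 per well) received 5-fluorouridine plus test compound or DMSO and were incubated 16 hr at 37 °C, 5% CO2. Luciferase activity was read by luminescence 30 min after ONE-Glo addition; signal suppression marked inhibition of damage-induced ELG1 function.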
# RORg inh: ROR gamma (mouse) transcription inhibition; P51450; Drosophila S2 Gal4-RORgamma UAS-luciferase reporter, 20 h; Potency, µM (series often up to 53.6 µM), most hits filed as inhibitors; 310,000 compounds, 5.4% hits; AID 2551; note: nearly all actives have a fitted effect of over 60% in size
# Target sequence (P51450 whole entry, looked up, the tested form may be a part): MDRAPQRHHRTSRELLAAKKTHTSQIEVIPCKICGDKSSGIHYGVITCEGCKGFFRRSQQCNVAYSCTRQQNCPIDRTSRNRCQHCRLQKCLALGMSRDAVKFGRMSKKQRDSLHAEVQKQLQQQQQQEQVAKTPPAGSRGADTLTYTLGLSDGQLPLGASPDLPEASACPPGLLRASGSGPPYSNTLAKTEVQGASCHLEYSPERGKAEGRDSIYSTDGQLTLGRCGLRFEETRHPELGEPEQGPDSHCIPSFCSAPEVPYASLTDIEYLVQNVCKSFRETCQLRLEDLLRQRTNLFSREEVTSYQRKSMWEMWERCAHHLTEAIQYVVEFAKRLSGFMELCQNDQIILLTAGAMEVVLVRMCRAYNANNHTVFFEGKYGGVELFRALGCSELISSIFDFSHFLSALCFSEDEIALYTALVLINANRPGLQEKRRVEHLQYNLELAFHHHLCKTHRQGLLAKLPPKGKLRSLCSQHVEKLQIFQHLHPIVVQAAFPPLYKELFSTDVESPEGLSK
#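 Schneider cells (Drosophila), stable Gal4 DBD–ROR gamma + UAS-luc; 1 hr cmpd preincubation; Cu2+ induction 700 uM final; 20 hr ambient; luminescence.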
# MCF10A rereplic: DNA re-replication induction in MCF 10a cells. 350,000 compounds, 2.9% hits. MCF 10A DNA re-replication, Hoechst nuclear intensity, 48 h. Potency, µM (highest dose often 46.1 µM), actives largely listed as activators. AID 624296; note: nearly all actives have a fitted effect of over 50% in size
# Gal4-VP16 FLuc: inhibits Gal4-VP16 luciferase reporter, ROR gamma counter-screen. Drosophila S2 Gal4-VP16 UAS-luciferase, luminescence, 20 h. Potency, µM (titrated, usually from 53.6 µM), most hits filed as inhibitors. 310,000 compounds, 3.5% hits. AID 2546;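 note: Gal4-VP16 expression switched on by copper sulfate through the metallothionein promoter; nearly all actives have a fitted effect of over 50% in size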
# SW480 rerep: DNA re-replication induction in SW480 cells; SW480 DNA re-replication, Hoechst DNA content imaging, 48 h; Potency, µM (doses to about 46.1 µM), hits mostly activators; 340,000 compounds, 1.8% hits; AID 624297; note: nearly all actives have a fitted effect of over 55% in size
#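 Hoechst fluorescence of nuclei (405 nm excitation, 500-530 nm emission) measured by plate-scanning imager after 48 hr compound exposure at 37 C; re-replication scored as increased number of nuclei with elevated intensity.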
# A number is an active result; 0 = inactive; ? = inconclusive; - = no result given; [ ] = remark or other dose. Calls come from the whole dose curve; as a rule, active = well fitted curve in the direction sought with a large enough effect; inconclusive = small, poorly fitted or top-dose-only effect, or another doubt; inactive = no such curve, though single readings can be large; an effect the other way counts as inactive or inconclusive.
SMILES,ELG1 repair inh,RORg inh,MCF10A rereplic,Gal4-VP16 FLuc,SW480 rerep
CCOC(=O)C1=C(C)N(c2ccc(OC)cc2)C(=O)/C1=C\c1cccs1,21µM,0,?,0,0
CCCc1nc2ccc(NC(C)=O)cc2c(=O)n1Cc1cccc(Cl)c1,?,0,0,0,0
N/C(Cc1ccc(Cl)cc1)=N\OC(=O)c1ccc2ccccc2c1,0,0,0,20µM,0
Nc1nc(-c2ccc(-n3nncc3-c3ccco3)cc2)cs1,?,0,23.1µM,0,0
CCOc1ccc2c(c1)nc(SCC(=O)c1cccs1)n2C,?,?,0,0,0
COc1ccc2oc(=N)c(C(=O)Nc3cccc(C)c3C)cc2c1,?,3.16µM,0,0,0
CC(C)c1nnc(NC(=O)CCS(=O)(=O)c2nc(-c3cccs3)cc(C(F)(F)F)n2)s1,?,1.78µM,3.66µM,1.58µM,?
CC(C)CN1C(=O)c2ccc(C(=O)Nc3c[nH]c(=O)[nH]c3=O)cc2C1=O,0,0,0,0[10 µM],?
COC(=O)[C@@]1(Cc2ccc(OC)cc2)[C@H]2c3cc(C(=O)N4CCCC4)n(CCc4ccccn4)c3C[C@H]2CN1C(=O)c1ccccc1,-,?,-,0,-
O=C(Nc1ccc2c(c1)OCO2)C1CC(c2ccccc2O)=NO1 (stereo unspecified),0,1.6µM,0,?,0
CN1CCN(S(=O)(=O)c2cccc(C(=O)N(Cc3nnc(-c4ccc(Cl)cc4)o3)C3CC3)c2)CC1,0,-,0,-,6.5µM
O=c1c2c(-c3ccccc3)csc2ncn1/N=C/c1cccc([N+](=O)[O-])c1O,0,20µM,0,0,?
COc1c(C=O)c2c(c(OC)c1OC)-c1ccc(OC)c(=O)cc1C(NC(C)=O)CC2 (stereo unspecified),-,-,?,-,0.103µM
O=C(NC1CCCCC1)C(c1ccccc1)N(C(=O)c1csnn1)C1CC1 (stereo unspecified),0,0,0,0,0
Cc1ccc2[nH]c3c(=O)n(N)c(C)nc3c2c1,?,0,0,0,6.5µM
CC(C)c1c(O)ccc2c1CCC1C(C)(C)CCC[C@@]21C (stereo partly specified),-,?,-,10µM,-
O=C1c2cccc3cccc(c23)C(=O)N1OS(=O)(=O)c1ccccc1,?,0,0,0,?
c1cncc(CNc2ncnc3sccc23)c1,20.6µM,?,0,0,0
CC1CCc2nc(NC(=O)C3CCCO3)sc2C1 (stereo unspecified),?,?,0,?,0
Cc1cc(C)c(NC(=O)COC(=O)c2c(C)noc2C)c(Cl)c1,0,-,0,-,0
CCOC(=O)COc1cc(N2C(=O)CSCC2=O)c(Cl)cc1Cl,0,0,0,0,0
Cc1cc(C)c(NC(=O)COC(=O)c2cccc3c2C(=O)c2ccccc2C3=O)c(C)c1,13µM,0,?,0,0
CCCCSCCCNC(=O)CCCN1C(=O)c2ccccc2Sc2ncccc21,0,0,0,0,0
CC(Sc1ccccc1F)C(=O)Nc1ccc2c(c1)OCCO2 (stereo unspecified),?,-,0,-,0
Cc1cccn2c(=O)c3cc(C(=O)NCCN4CCOCC4)c(=N)n(CCc4ccccc4)c3nc12,0,0,2.6µM,0,2.6µM
SMILES,ELG1 repair inh,RORg inh,MCF10A rereplic,Gal4-VP16 FLuc,SW480 rerep
CCOCCCNC(=S)NCCCNc1nc2c(C)cc(C)cc2cc1C#N,0,0,0,0,0
CCOC(=O)N1CCC(NC(=O)c2cc(S(=O)(=O)N(CC)CC)ccc2F)CC1,0,0,0,0,0.731µM
CC(C)Cc1nc2sc3c(SCC(N)=O)ncnc3c2c2c1CCC2,0,0,0,0,0
COc1ccc(N2CCN(S(=O)(=O)c3cc(-c4cc(C)no4)ccc3C(C)C)CC2)cc1,7.3µM,0,0,0,0
O=C(NC(=S)Nc1cc(Cl)ccc1N1CCOCC1)c1ccccc1[N+](=O)[O-],16.4µM,3.55µM,0,3.55µM,0
Cc1ccc(NC(=O)C(NS(=O)(=O)c2cccc3nsnc23)C(C)C)nc1 (stereo unspecified),0,0,0,0,0
COc1cc(C(=O)ON=C2C3CC4CC(C3)CC2C4)cc(OC)c1OC,23µM,?,0,?,?
COc1cc(/C=C(\C#N)C(=O)Nc2cc(C(F)(F)F)ccc2Cl)ccc1OCC(=O)Nc1cccc(C(F)(F)F)c1,0,0[10 µM],20.6µM,0,?
Cc1noc(C)c1COC(=O)c1ccccc1Sc1ccccc1C#N,23.1µM,0,0,0,0
CCOc1ccc(C(=O)Nc2ccccc2C(=O)O)cc1,?,6.3µM,0,?,0
Cc1cc(C(=O)Nc2ccc(Nc3ccccc3)cc2)ccc1[N+](=O)[O-],?,?,?,0,0
O=c1[nH]c(=S)[nH]c2nc(-c3cccs3)cc(C(F)(F)F)c12,0,11µM,0,0,0
CCOc1ccccc1NC(=O)CSc1nnc(CNC(=O)c2cc(OC)c(OC)c(OC)c2)o1,0,0,0,0,0
COC(=O)c1cnn(-c2nc3c(C)cccc3s2)c1C,0,0,0,0,0
CCn1c(SCC(=O)OCc2ccccc2)nnc1-c1ccco1,0,0,0,0,0
COC(=O)c1scc2c(Oc3ccccc3)cc(C(F)(F)F)nc12,0,?,0,0,0
Cc1ccc(/C=N/NC(=O)C[n+]2ccccc2)s1,?,0,0,0,0
Cc1ccc(S(=O)(=O)Nc2cccc3ccc[n+](C)c23)cc1,-,0,-,0,-
O=C1C(F)=CC(COC(c2ccccc2)(c2ccccc2)c2ccccc2)OC1n1cc(F)c(=O)[nH]c1=O (stereo unspecified),-,-,2.6µM,-,7.3µM
CCCNC(=O)c1cc(S(=O)(=O)N2CCc3ccccc32)cn1C,0,?,0,14µM,0
O=C(O)c1ccc(Nc2cc(Cl)c3nonc3c2[N+](=O)[O-])cc1,0,13µM,0,0,?
S=c1[nH]nc(C2CCCCC2)n1/N=C/c1ccc(Br)s1,0,1.12µM,18.4µM,3.98µM,?
Clc1ccc(N=c2ssnc2Cl)cc1,16µM,?,?,11µM,?
COc1ccc(OC)c(Nc2nc(-c3sc(N)nc3C)cs2)c1,12µM,0,0,0,0
CC1(C)Cc2ccccc2C(/C(=N\Nc2cccc(Cl)c2)C(N)=O)=N1,16µM,?,?,?,0
O=S(=O)(Nc1ncccn1)c1ccc(NC(=S)NCc2cccnc2)cc1,0,0,0,0,0
CCCCCC(=O)N1CC2(CC(c3cccc(NC(=O)CC)c3)=NO2)C[C@H]1C(N)=O (stereo partly specified),0,0,0,0,0[9.22 µM]
O=C(Cc1c(F)cccc1Cl)NNC(=O)c1ccc(Br)s1,0,-,0,-,0
NS(=O)(=O)c1ccc(CNC(=S)NC2CC2)cc1,0,0,0,0,0
CC(=O)N1CCN(C(=O)c2cc(S(=O)(=O)N3CCN(c4ccccc4)CC3)ccc2Cl)CC1,0,-,0,-,0
